{
  "source": "PubChem BioAssay (NCI)",
  "note": "Values joined by “and” are separate entries in the source; they are usually repeats but may differ in a detail not shown here. Equal values may be shown once. Compounds without any hit were thinned out: in the full panel of roughly 83,000, 20% have a hit.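 Activity criterion: percent growth below 10, measured after cells in 96-well plates were exposed to a single compound concentration for 48 hours.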 Unmarked numbers belong to inactive results. Active and inactive are the calls of the source.",
  "data": [
    {"tested_on": "MDA-MB-468 breast", "assay": "NCI-60 one-dose screen, 48 h (100 = growth as untreated, 0 = no growth, -100 = all killed)", "details": "10 µM unless noted", "values": [
      {"smiles": "CCCCCCCCCCCCNC(=O)N[C@H](C(=O)N[C@H]1/C=C/OCCNC(=O)/C=C/[C@H](C(C)C)NC1=O)C(C)C", "growth": "15.5%"},
      {"smiles": "COc1ccc(/C=C(/c2ccccc2)[N+](=O)[O-])cc1", "growth": "-77.6% (active)"},
      {"smiles": "COC(=O)CCc1n(Cc2ccc3ccccc3c2)c2ccccc2[n+]1Cc1ccc2ccccc2c1", "growth": "-15% (active)"},
      {"smiles": "COc1cc(/C=C/c2cc(O)c3cc(C(C)=O)c(=O)oc3c2)cc2c1O[C@]1(C)CC[C@@H](O)C(C)(C)[C@H]1C2", "growth": "65%"},
      {"smiles": "CCN(CC)S(=O)(=O)c1ccc(-c2nc(C(Cl)Cl)nc3cc(-c4ccc(F)cc4)nn23)cc1", "growth": "-31.9% (active)"},
      {"smiles": "O=S(=O)(Nc1ccc(-c2nc(-c3cccc(O)c3)c(-c3ccnc(Br)c3)[nH]2)cc1)c1ccccc1", "growth": "-3.6% (active)"},
      {"smiles": "CC1(C)CCC(S(=O)(=O)c2ccc3c(c2)/C(=N\\O)c2cc(S(=O)(=O)N4CCC(O)(c5cccc(C(F)(F)F)c5)CC4)ccc2-3)CC1", "growth": "-78.4% (active)"},
      {"smiles": "CCc1ccc(-c2ccc(Nc3ccccc3)nn2)cc1S(N)(=O)=O", "growth": "34.4%"},
      {"smiles": "CN(Cc1cnc2nc(N)nc(N)c2n1)c1ccc(C(=O)NC(CCC(=O)O)C(=O)O)cc1", "note": "(stereo not given)", "growth": "6.99% (active)"},
      {"smiles": "COc1ccc(C/C(C)=C(\\c2ccc(Cl)cc2)c2ccc(OCCCN(C)C)cc2)cc1", "growth": "59.7%"},
      {"smiles": "Cc1c(Cl)cccc1NC(=S)NC(=O)c1ccccc1", "growth": "33.9%"},
      {"smiles": "NCCNc1nc2ccc(F)cc2c2c(=O)c3cc(F)ccc3sc12", "growth": "45.3%"},
      {"smiles": "CC(=O)Oc1ccc(/C=N/NC(N)=S)nc1", "growth": "-13.9% (active)"},
      {"smiles": "O=C(NC1CCNCC1)c1[nH]ncc1NC(=O)c1c(Cl)cccc1Cl", "growth": "-37.2% (active)"},
      {"smiles": "Cc1cc2nc(CO)[nH]c2cc1C", "growth": "135%"},
      {"smiles": "COc1cc(-c2nc3occn3c2-c2ccnc(NCCCNS(=O)(=O)c3ccc(O)cc3)n2)ccc1F", "growth": "91.4%"},
      {"smiles": "CCOC(=O)c1csc(N)n1", "growth": "95.6% and 91.5%"},
      {"smiles": "O=C1Nc2ccccc2/C1=N/N=C/c1c[nH]c2ccccc12", "growth": "84.8%"},
      {"smiles": "O=C(CCc1nnc(Cn2cncn2)o1)c1nc2ccccc2[nH]1", "growth": "104%"},
      {"smiles": "CCOc1cc(-c2ccc[nH]2)[nH]c1/C=C1\\N=C(C)C(C(=O)OC)=C1C", "growth": "-86.9% (active)"},
      {"smiles": "CCN(CC)CCCC(C)Nc1cnc(C(=O)Nc2ccc(Cl)c3cccnc23)cn1", "note": "(stereo not given)", "growth": "-28% (active)"},
      {"smiles": "O=C(CN1CCOCC1)Nc1ccc2ncnc(Nc3ccc(OCc4cccc(F)c4)c(Cl)c3)c2c1", "growth": "-25.1% (active)"},
      {"smiles": "CCCCN(CCCC)C(=O)[C@H](CC)[C@@H]1CC[C@@H](C)[C@@H]([C@H](C)[C@@H](O)[C@@H](C)C(=O)[C@H](CC)C2O[C@]3(C=C[C@@H](O)[C@]4(CC[C@@](C)([C@H]5CC[C@](O)(CC)[C@H](C)O5)O4)O3)[C@H](C)C[C@@H]2C)O1", "note": "(stereo not given in full)", "growth": "-22.1% (active)"},
      {"smiles": "COc1ccc(-n2c(-c3ccc(NC(=O)CCCl)cc3)nnc2-c2cc(OC)c(OC)c(OC)c2)cc1", "growth": "-11.1% (active)"},
      {"smiles": "O=C(/C=C/c1ccc(F)cc1)c1ccc(O)cc1", "growth": "83%"},
      {"smiles": "CS(=O)(=O)c1nccc(-c2c(-c3cccc(OCCc4ccccc4)c3)nc3sccn23)n1", "growth": "20.2%"},
      {"smiles": "NC1=NC(c2ccccc2OS(=O)(=O)c2ccc(Br)cc2)n2c(nc3ccccc32)N1", "note": "(stereo not given)", "growth": "104%"},
      {"smiles": "COc1ccc(NC(=S)Nc2ccccn2)cc1", "growth": "104%"},
      {"smiles": "CC(=O)Nc1ccc2c(c1)/C(=C\\C=C/c1ccc([N+](C)(C)C)cc1)c1ccccc1-2", "growth": "21.5%"},
      {"smiles": "COc1cc(C2CC(c3ccccc3)=NN2C=O)ccc1Oc1ccnc2cc(Cl)ccc12", "note": "(stereo not given)", "growth": "16.5%"},
      {"smiles": "Fc1ccccc1/C=C(/C1=NCCN1)n1cnc2ccccc21", "growth": "98.1%"},
      {"smiles": "Oc1cccc2ccc(N/N=C/c3cc(CN4CCCCC4)c(O)c4ncccc34)nc12", "growth": "-26.3% (active)"},
      {"smiles": "CN(C)CCC(=O)Nc1ccc(-n2cc(-c3cccc(NC(=S)Nc4cccc(-c5cn(-c6ccc(NC(=O)CCN(C)C)cc6)nn5)c4)c3)nn2)cc1", "growth": "-9.56% (active)"},
      {"smiles": "COc1ccc(C(=O)c2sc3nc(-c4ccccc4OC)ccc3c2N)cc1OC", "growth": "66.9%"},
      {"smiles": "CNC(=O)c1cc(Oc2ccc3c(c2)sc2nc(-c4cc(C(F)(F)F)cc(C(F)(F)F)c4)cn23)ccn1", "growth": "4.64% (active)"}
    ]}
  ]
}
